# Test results from PubChem BioAssay AID590 (National Center for Advancing Translational Sciences (NCATS), 2007).
# Out of some 59,000 compounds screened, about 6,500 (11%) were called active. Inconclusive results (about 15%) are left out. This is one part of a sample in which actives are shown more often than they occur. Rule as the data show it: active = max dye-equivalent concentration above about 10 nM; inconclusive = mostly about 1.1 nM to 9.6 nM; inactive = weaker than that.
# Test: qHTS Assay for Spectroscopic Profiling in A350 Spectral Region
# Conditions: Compound autofluorescence, 340/450 nm, Alexa 350 dye-equivalents; stronger effect = higher value
row,Compound,max dye-equivalent concentration
1,COc1ccccc1CNc1ncncc1-c1cccnc1,inactive
2,CCN(CC)CCCNC(=O)c1cc(-c2cccc(Cl)c2)on1,inactive
3,O=C(c1cc(C(F)(F)F)cc(C(F)(F)F)c1)N1CCC[C@@]2(CCN(c3ccccn3)C2)C1,inactive
4,CC[C@]1(O)CC2CN(CCc3c([nH]c4ccccc34)[C@@](C(=O)OC)(c3cc4c(cc3OC)N(C=O)[C@H]3[C@@](O)(C(=O)OC)[C@H](OC(C)=O)[C@]5(CC)C=CCN6CC[C@]43[C@@H]65)C2)C1 (stereo partly specified),inactive
5,Cn1c(=O)cc(OCCCC(=O)N2CCN(c3ccccn3)CC2)c2ccccc21,inactive
6,Cc1cccc(-n2c(N)cc(=O)nc2SC(C)C(=O)NC2CCCCC2)c1 (stereo unspecified),inactive
7,Cc1cc(Cl)ccc1OCC(=O)Oc1c(Cl)c(Cl)c(Cl)c(Cl)c1Cl,inactive
8,CCCC(CCC(=O)OC)(C(=O)OCC)c1csc(N)n1 (stereo unspecified),inactive
9,O=C(Nc1cccc(F)c1)N1CC2(CCN(C(=O)c3csnn3)CC2)C1,inactive
10,O=C(C1CCCO1)N(Cc1ccccc1)c1ccccc1 (stereo unspecified),inactive
11,COc1ccccc1-c1nc(NCc2cccs2)c2ccccc2n1,inactive
12,CCCn1c(=O)c2[nH]c(C3CCCC3)nc2n(CCC)c1=O,inactive
13,O=S(=O)(c1cccs1)N1CCN(Cc2ccccc2)CC1,inactive
14,COc1ccc(N2C(=O)CCC(C(=O)Nc3ccccn3)C2c2ccc(OC)c(OC)c2)cc1 (stereo unspecified),inactive
15,O=C(O)c1cccc(S(=O)(=O)NCCO)c1,inactive
16,CCOC(=O)c1c(C)[nH]c(C(=O)COc2ccc3c(c2)OCO3)c1C,inactive
17,CCOC(=O)c1cc2sccc2n1Cc1ccc(C#N)cc1,inactive
18,CCCOc1ccc(/C(O)=C2/C(=O)C(=O)N(CCN(C)C)C2c2ccc(OC)c(OC)c2)cc1 (stereo unspecified),inactive
19,COCCn1c(C)cc(C(=O)CSc2ncnc3sc4c(c23)CCC4)c1C,inactive
20,CCOC(=O)c1[nH]c2ccc(C)cc2c1N=C(C)N(C)C,29 nM (active)
21,Cc1cc2ccccc2n2c(SCC(=O)N3CCN(C(=O)c4ccco4)CC3)nnc12,inactive
22,CCOc1ccc2[nH]c(=O)c(CN(Cc3nnnn3CCc3ccccc3)CC3CCCO3)cc2c1 (stereo unspecified),76 nM (active)
23,Cc1cc(NC(=O)CCC(=O)N(c2cccc(F)c2)C(C(=O)NC2CCCC2)c2ccncc2)no1 (stereo unspecified),inactive

row,Compound,max dye-equivalent concentration
1,CCOC(=O)N1CC=C2C(C#N)=C(N)C(C#N)(C#N)[C@H](c3cccs3)[C@H]2C1,35 nM (active)
2,Cc1nnc(SCC(=O)NCc2cccs2)[nH]c1=O,inactive
3,CS(=O)(=O)N(CC(=O)NCc1ccco1)c1ccc2c(c1)OCO2,29 nM (active)
4,COc1cc(OC)cc(-c2nc3nc(C)c(CCC(=O)NCc4ccco4)c(C)n3n2)c1,inactive
5,CSCCC(NC(=O)c1ccc(=O)n(C)n1)c1nc2ccccc2[nH]1 (stereo unspecified),inactive
6,COc1ccc(Cn2c(=O)sc3ccccc32)cc1OC,inactive
7,O=C1c2ccccc2C(O)N1Cc1ccccc1 (stereo unspecified),26 nM (active)
8,CCN1C(=O)C(C(=O)NC(C)c2ccccc2)C2CC1(C)Oc1ccccc12 (stereo unspecified),inactive
9,CCOc1cc(N2CCOCC2)c(OCC)cc1NC(=O)COc1cccc2cccnc12,19 nM (active)
10,CCOC(=O)CNC(=O)c1nn(-c2cccc(OC)c2)c(=O)c2ccccc12,inactive
11,COc1ccccc1CNCc1cccs1,inactive
12,Cc1cccc(N2CCN(S(=O)(=O)c3ccc4c(c3)c(=O)n(C)c(=O)n4C)CC2C)c1 (stereo unspecified),inactive
13,COc1ccc2c(c1OC)C(=O)OC2c1c(O)nc(SC)n(-c2ccccc2)c1=O (stereo unspecified),inactive
14,O=C(O)COc1nsnc1N1CCOCC1,inactive
15,O=C(c1ccccc1)c1cccn1CC(=O)N1CCN(c2ccc(F)cc2)CC1,inactive
16,NC(=O)COc1ccc2c3c(c(=O)oc2c1)CCCCC3,29 nM (active)
17,CCCc1cc(=O)[nH]c(SCc2ccc(C#N)cc2)n1,inactive
18,O=c1ccc2cc(S(=O)(=O)N3CCN(c4ccccc4)CC3)ccc2o1,inactive
19,COc1ccccc1CNc1ncncc1-c1cccc(NS(C)(=O)=O)c1,inactive
20,O=C(NCc1ccccn1)c1cc2ccccc2oc1=O,21 nM (active)
21,COC(=O)COc1ccc(S(=O)(=O)Nc2ccc(NC(C)=O)cc2)cc1,inactive
22,CSCCC(NC(N)=O)C(=O)N(C)CC(=O)Nc1ccc(C)cc1 (stereo unspecified),inactive
23,COC(=O)c1ccccc1NC(=O)C1CCN(S(=O)(=O)c2cc(OC)ccc2OC)CC1,inactive

row,Compound,max dye-equivalent concentration
1,CCC(c1nnnn1Cc1ccco1)N(CCc1ccccc1)Cc1cc2ccc(OC)cc2[nH]c1=O (stereo unspecified),inactive
2,CC1CCc2sc3nc(N4CCN(CCO)CC4)n4ncnc4c3c2C1 (stereo unspecified),inactive
3,CCn1cc(C(=O)N2CCN(Cc3ccc4c(c3)OCO4)CC2)c2cc(OC)c(OC)cc2c1=O,inactive
4,Cc1cc(C(=O)Nc2c(C)n(C)n(-c3ccccc3)c2=O)cs1,inactive
5,Cc1cc(C(=O)COC(=O)c2cccs2)c(C)n1-c1c(C)n(C)n(-c2ccccc2)c1=O,inactive
6,COc1ccc(OCc2cccc(C(=O)N3CCCC3)c2)cc1,18 nM (active)
7,CN(C)CCCNc1c2c(c(C#N)c3nc4ccccc4n13)CCC2,94 nM (active)
8,COc1ccccc1N1CCN(C(=O)CN(Cc2ccc(Cl)cc2)S(C)(=O)=O)CC1,inactive
9,COc1ccc(-c2nnc(SCC(=O)c3cccs3)o2)c(OC)c1,inactive
10,CCNc1nc(N)nc(Oc2ccc(OCC)nn2)n1,inactive
11,COc1ccc(OC)c2c(N)c(C#N)c(C(F)(F)C(F)(F)F)nc12,150 nM (active)
12,Cc1nnc(C)n1/N=C/c1ccc(C(C)C)cc1,inactive
13,CCC(=O)Nc1nc2ccccc2n1Cc1ccccc1C,inactive
14,Cc1cccc2cc(CN(Cc3cccs3)C(c3nnnn3C3CCCC3)C(C)C)c(=O)[nH]c12 (stereo unspecified),inactive
15,O=c1c2ccccc2nnn1CSc1nc2sc3c(c2c(=O)n1CC1CCCO1)CCC3 (stereo unspecified),inactive
16,COC(=O)c1[nH]c2ccccc2c1NC(=O)CN1CCCc2ccccc21,inactive
17,COc1ccc(OC)c(N=Cc2c(O)[nH]c3ccccc23)c1,64 nM (active)
18,c1ccc(-c2cc(-c3nnc4sc(-c5ccccn5)nn34)[nH]n2)cc1,inactive
19,CCCN1C2=C(C(=O)CCC2)C(c2ccc(O)c(Br)c2)C2=C1CCCC2=O,81 nM (active)
20,CCc1c(C)sc(NC(=O)c2ccc(Br)o2)c1C(=O)OC,190 nM (active)
21,CCNc1nc(SCCOc2ccccc2)nc(N(C)C)n1,inactive
22,COCC(C)NC(=O)c1ccc(Cl)c(Cl)c1 (stereo unspecified),inactive
23,O=C(CN(c1ccc2c(c1)OCCO2)S(=O)(=O)c1ccccc1)Nc1ccc2c(c1)OCO2,inactive

row,Compound,max dye-equivalent concentration
1,COc1ccc(CC(=O)Nc2ccc(-c3nnc(-c4ccc(C)cc4)o3)cc2)cc1,inactive
2,COc1ccc(N2C(=O)c3cccc4cccc(c34)C2=O)nn1,160 nM (active)
3,COc1cccc(Cn2c(=O)cnc3cncnc32)c1,inactive
4,CC(C)OCCCNC(=O)CNC(=O)c1cccs1,inactive
5,COc1ccc(C(=O)Cn2nnc(-c3ccc(N4CCOCC4)cc3)n2)cc1OC,inactive
6,Cn1c(COc2ccc(Cl)cc2)nc2ccccc2c1=O,inactive
7,O=C(NCCSc1ccccc1)c1ccco1,inactive
8,COc1ccccc1N1CCN(C(=O)CSc2nnc(-c3ccoc3C)o2)CC1,inactive
9,Cn1cc(-c2nc3cncnc3n(-c3ccccc3)c2=O)c2ccccc21,inactive
10,Cn1c(NC(=O)c2ccco2)c(-c2ccccc2Cl)c(=O)c2ccccc21,inactive
11,COc1cccc(-c2cc3nc4c(c(N5CCC6(CC5)OCCO6)n3n2)CCCC4)c1,130 nM (active)
12,Cc1cc(C)c2nc(N3CCCC3)c(C#N)cc2c1,130 nM (active)
13,O=C(O)CCC(=O)N(Cc1cccs1)Cc1cccs1,inactive
14,Cc1cccc(NC(=O)CSc2nnc(CCCCCNC(=O)OC(C)(C)C)o2)c1C,inactive
15,CC(C)(CNCC(O)c1ccccc1)N1CCOCC1 (stereo unspecified),inactive
16,CCC(CC)C(=O)Nc1cccc(C(=O)N2CCCC2)c1,inactive
17,O=S(=O)(N1CCOCC1)N1CCN(c2ccccc2F)CC1,inactive
18,Cc1nnc2sc(-c3ccco3)nn12,inactive
19,NC(=NC(=O)c1ccccc1)C1=C(O)CCC1=O,inactive
20,CC(=O)N1CCC2(CCCN(c3ncccn3)C2)CC1,inactive
21,CC(C)NS(=O)(=O)c1ccc(OCC(=O)Nc2ccc3c(c2)OCCO3)cc1,inactive
22,Cc1cc(=O)[nH]c(SCC(=O)N2c3ccccc3CC2C)n1 (stereo unspecified),inactive
23,COc1ccc(C(=O)n2nc(-c3ccc(Cl)cc3)nc2N)cc1OC,inactive

row,Compound,max dye-equivalent concentration
1,CC(C)Cn1c(CCC(=O)O)ccc1-c1cccs1,410 nM (active)
2,COc1ccc(C(=O)Nc2ccc(S(=O)(=O)Nc3onc(C)c3C)cc2)cc1OC,inactive
3,CC(=O)Nc1ccc(-c2nn3c(C)nnc3s2)cc1C,inactive
4,COc1ccccc1CNc1ncnc2ccc(-c3c(C)noc3C)cc12,inactive
5,Cc1cnc(NC(=O)CSc2nnc(-c3ccccc3)n2Cc2ccccc2)s1,inactive
6,O=C(O)CCC(=O)Nc1ccc(N2CCOCC2)cc1,inactive
7,CCCCCNC(=O)Cc1ccc(OC)cc1,inactive
8,CCOC(=O)c1sc(/N=C/Nc2nc(C)c(C(=O)OCC)s2)nc1C,10 nM (active)
9,O=C(CSc1nnc(-c2c[nH]c3ccccc23)n1-c1ccc(F)cc1)NCc1ccco1,inactive
10,COc1ccc(N2C(=O)CN=C2Nc2cccc(C)c2C)cc1OC,inactive
11,Clc1ccccc1-c1cc(NCCN2CCOCC2)ncn1,inactive
12,CCOC(=O)N1CCC(NC(=O)CCc2cn(C)c3ccccc23)CC1,470 nM (active)
13,C=CCNC(=O)C12CC3CC(C1)CC(C(=O)NCC=C)(C3)C2,inactive
14,CNC(=O)c1ccc2nc(NC(C)=O)sc2c1,inactive
15,NCCNCC1CCNCC1,inactive
16,CCCCn1c(SCC(=O)NCCc2ccc(OC)c(OC)c2)nc2c1c(=O)n(C)c(=O)n2C,inactive
17,CCC(=O)Nc1ccc(C(=O)Nc2ccc3c(c2)C(=O)N(CC2CCCO2)C3=O)cc1 (stereo unspecified),150 nM (active)
18,CCOc1cc(NC(=O)c2ccco2)c(OCC)cc1NC(=O)COc1ccccc1,78 nM (active)
19,CCCCCOC(=O)C1=C(C)Nc2nnnn2C1c1ccc(OC)c(OC)c1OC (stereo unspecified),inactive
